Screening results: PubChem, National Center for Advancing Translational Sciences (NCATS)
Rows were chosen to be rich in hits. Some 9.2% of all compounds tested hit in one or more screens of this group.
FLuc counter: firefly luciferase modulation, counter-screen for miR-21 project. P08659. 6.9% of 360,000 active. Potency, µM (doses to about 57.5 µM), most hits filed as inhibitors. purified FLuc, Km substrates, luminescence inhibition; note: nearly all actives have a fitted effect of over 55% in size
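Purified P. pyralis luciferase, 10 nM final, with Km-level 10 uM D-luciferin and 10 uM ATP in 50 mM Tris acetate pH 7.5, 10 mM Mg acetate, 0.01% Tween-20, 0.05% BSA; 6-point qHTS titration about 60 µM downward; luminescence read.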
ELG1 DNA repair: ELG1-dependent DNA repair inhibition; HEK293T ELG1-luciferase reporter, luminescence, 16 h; DNA damage induced by 5-fluorouridine; Potency, µM (series often up to 46.1 µM), usual class: inhibitors; 2.3% of 330,000 active; AID 504467; note: nearly all actives have a fitted effect of over 55% in size
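Overnight (16 hr) co-exposure of 2,000 cells/well to 5-fluorouridine and compound at 37 °C preceded detection. Luciferase was quantified via ONE-Glo luminescence; loss of signal denotes inhibition.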
Rab9 prom act: Rab9 promoter activation | Huh7 Rab9 promoter-luciferase reporter, luminescence, 24 h | Potency, µM (highest dose often 9.22 µM), hits mostly activators | 2.8% of 320,000 active; note: nearly all actives have a fitted effect of over 60% in size
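Cell-based reporter: Huh7 stable for Rab9 promoter-driven luciferase, plated in reduced-serum medium with 10% FBS at 1500 cells/well, compound-treated 24 h at 37 °C, luminescence read after 10 min reagent.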
NPC1 promoter act: activators of NPC1 promoter | Huh7 NPC1 promoter luciferase reporter, 24 h | Potency, µM (doses to about 9.22 µM), most hits filed as activators | 2.4% of 320,000 active; note: nearly all actives have a fitted effect of over 60% in size
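Luminescence read-out of NPC1 promoter-driven luciferase in stably transfected Huh7 cells; compounds delivered in DMSO and left 24 h at 37C, 5% CO2, qHTS titration format.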
ELG1 genotox: inducers of genotoxicity in HEK293T ELG1-luciferase cells. HEK293T ELG1-luciferase reporter, luminescence, 16 h. Potency, µM (series often up to 46 µM), most hits filed as activators. 1.3% of 330,000 active; note: nearly all actives have a fitted effect of over 60% in size
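Step 1: seed 2,000 HEK293T ELG1-luciferase cells per well. Step 2: add compound or DMSO, incubate 16 hr at 37 °C. Step 3: ONE-Glo, 30 min at room temperature, read luminescence.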
SMN2 splice up: enhancers of SMN2 splice variant expression; HEK293 SMN2-luciferase splicing reporter, luminescence, 30-36 h; Potency, µM (titrated, usually from 46.1 µM), usual class: activators; 2.8% of 210,000 active; AID 1458; note: nearly all actives have a fitted effect of over 55% in size
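HEK293 cells carry an SMN2 minigene-luciferase reporter in which exon 7 inclusion puts luciferase in frame. Cells were seeded at 2000 cells/well, attached for 10-12 hours, then exposed to compounds for 30-36 hours at 37C before ONE-Glo luminescence.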
ELG1 FLuc counter: luciferase inhibition in cell-free luciferin readout for ELG1 hits; shares compounds with ELG1 DNA repair; AID 624247; Potency, µM (top dose mostly 46.1 µM), hits mostly inhibitors; cell-free firefly luciferase luminescence counter-screen, ViewLux; 3% of 350 active
ELG1-Luc inh: confirmation of human ELG1-dependent DNA repair inhibitors. shares compounds with ELG1 DNA repair. HEK293T ELG1-luciferase levels, luminescence; cells co-treated with 5-fluorouridine. Potency, µM (series often up to 46.1 µM), actives largely listed as inhibitors. 68% of 670 active. AID 624248; note: nearly all actives have a fitted effect of over 55% in size
ELG1 MMS Luc: confirmation of human ELG1 repair inhibitors, MMS stimulated. 53% of 670 active. Potency, µM (series often up to 46.1 µM), usual class: inhibitors. HEK293T luciferase-tagged ELG1 level, MMS stimulated. shares compounds with ELG1 DNA repair; note: nearly all actives have a fitted effect of over 60% in size
ELG1 5FU viab: confirmation of ELG1 repair inhibitors: viability with 5FU. Potency, µM (top dose mostly 46.1 µM), actives largely listed as cytotoxic. cell viability with 5-FU, ELG1-dependent repair. 670 tested, under 10 active. shares compounds with ELG1 DNA repair;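 note: ELG1-luc HEK293T cells cotreated with 5-fluorouridine at 10 µM final; viability measured 16 h after compound addition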
ELG1 MMS cell: confirmation of ELG1 repair inhibitors: viability with MMS | shares compounds with ELG1 DNA repair | Cell viability with MMS, ELG1-dependent DNA repair | Potency, µM (titrated, usually from 46.1 µM), most hits filed as cytotoxic | 33% of 670 active | AID 624251;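 note: ELG1-luc HEK293T cells co-treated with 10 µM MMS; viability read 16 h after compound addition; nearly all actives have a fitted effect of over 60% in size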
Cell viab unstim: affects unstimulated cell viability, ELG1 hit counter-screen | shares compounds with ELG1 DNA repair | cell viability counter-screen, unstimulated, luminescence | Potency, µM (highest dose often 45.9 µM), usual class: cytotoxic | 8% of 900 active | AID 624252;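 note: compound exposure lasted 16 hours before reading; nearly all actives have a fitted effect of over 55% in size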
FLuc enzyme: firefly luciferase inhibition counter-screen. AID 624253. Potency, µM (doses to about 57.5 µM), most hits filed as inhibitors. 10% of 350 active. purified firefly luciferase, luminescence counter-screen. shares compounds with ELG1 DNA repair
Of the large screens only hits and unclear results are named; the others gave an inactive call (follow-up assays come after a bar, where shown). Calls come from the whole dose curve; as a rule, active = well fitted curve in the direction sought with a large enough effect; inconclusive = small, poorly fitted or top-dose-only effect, or another doubt; inactive = no such curve, though single readings can be large; an effect the other way counts as inactive or inconclusive.

O=C(COC(=O)CNS(=O)(=O)c1c(F)cccc1F)NC(=O)NC1CCCCC1	none (no result: FLuc counter, SMN2 splice up)
O=C(Nc1ccc2nc3ccccc3nc2c1)c1ccc(Br)cc1	ELG1 DNA repair inconclusive
COCCNC(=O)c1ccc2c(c1)nc(C)n2-c1cccc(Cl)c1	none (no result: SMN2 splice up)
O=C(Nc1cccc(NC(=O)c2ccccc2Cl)c1)c1cccc(Br)c1	none (no result: ELG1 DNA repair, Rab9 prom act, NPC1 promoter act, ELG1 genotox)
CCCCN(CCCC)C1=C(C(=O)c2ccccc2)N(C)S(=O)(=O)c2ccccc21	none (no result: ELG1 DNA repair, Rab9 prom act, NPC1 promoter act, ELG1 genotox)
CC(C)(C)C(=O)Nc1ccc(S(=O)(=O)N2CCC(c3nc4ccccc4[nH]3)CC2)cc1	ELG1 DNA repair 3.66µM (no result: SMN2 splice up) | ELG1-Luc inh 2.5µM | ELG1 MMS Luc inactive | ELG1 5FU viab inconclusive | ELG1 MMS cell inactive | Cell viab unstim inactive
CCOc1ccc(CNC(=S)N/N=C\c2ccc([N+](=O)[O-])cc2)cc1	ELG1 genotox inconclusive
Nc1ccc2cccnc2c1	none (no result: FLuc counter, ELG1 DNA repair, Rab9 prom act, NPC1 promoter act, ELG1 genotox, SMN2 splice up) | Cell viab unstim inactive
COc1ccc(S(=O)(=O)N2CCCCC2)cc1NC(=O)c1[nH]c(C)c(C(C)=O)c1C	ELG1 DNA repair inconclusive, ELG1 genotox 12µM (no result: FLuc counter, Rab9 prom act, NPC1 promoter act, SMN2 splice up) | Cell viab unstim inactive
COc1ccc(C(C)=O)cc1COC(=O)c1ccc(C)c(S(=O)(=O)N2CCOCC2)c1	none (no result: SMN2 splice up)
COc1ccc(/C=C/c2cnc3ccccc3n2)cc1OC	none (no result: FLuc counter, ELG1 DNA repair, Rab9 prom act, NPC1 promoter act, ELG1 genotox, SMN2 splice up) | ELG1 FLuc counter inactive | Cell viab unstim inactive | FLuc enzyme 0.21µM
O=C(CSc1nc2ccc(Nc3nc(N4CCOCC4)nc(N4CCOCC4)n3)cc2s1)Nc1ccccc1Cl	ELG1 DNA repair 2.91µM (no result: SMN2 splice up) | ELG1 FLuc counter inconclusive | ELG1-Luc inh 3.97µM | ELG1 MMS Luc inactive | ELG1 5FU viab inconclusive | ELG1 MMS cell inactive | Cell viab unstim inactive | FLuc enzyme inactive
CCCn1c(=O)c2sccc2n2c(CCCC(=O)NCCOC)nnc12	none (no result: ELG1 DNA repair, Rab9 prom act, NPC1 promoter act, ELG1 genotox, SMN2 splice up)
